Source: PubChem BioAssay
In the library only some 1.3% were active in any assay of this set; here they are far more common.
3CLpro inhibitor = SARS-CoV 3CLpro protease inhibition. P0C6X7. 290,000 tested, 0.14% active. recombinant SARS-CoV 3CLpro, quenched FRET peptide cleavage. inhibition, % at 6 µM. AID 1706; in the data active = inhibition above about 12%
VHR inh abs = inhibitors of human VHR1 phosphatase (DUSP3); P51452; recombinant VHR phosphatase, pNPP absorbance; inhibition, % at 13.3 µM; 290,000 tested, 0.52% active; in the data active = inhibition above about 50%
SSB-PriA inh = inhibitors of Klebsiella pneumoniae PriA binding to SSB C-terminal tail | AlphaScreen SSBct-PriA binding, biotinylated peptide | inhibition, % at 33 µM | 430,000 tested, 0.6% active; in the data active = inhibition mostly above about 37%, no sharp cut-off; inactive = mostly below about 20%;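 note: plate controls were negative control peptide for no effect and reference peptide for full effect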
CCHFV vOTU inh = blocks the CCHF virus ovarian tumor domain protease; CCHFV vOTU protease, Pep-AMC fluorescence; inhibition, % at 11.5 µM; 370,000 tested, 0.55% active; in the data active = inhibition above about 30%; note: 0% = vehicle wells with enzyme and 100% = no enzyme wells
TcdB inh = blocks C. difficile toxin B glycohydrolase activity; TcdB glycohydrolase enzymatic assay, plate reader; 350,000 tested, 0.24% active; inhibition, % at 9.99 µM; P18177; in the data active = inhibition above about 10%
Vc quorum ag = quorum light induction in luxS cqsA deficient V. cholerae; V. cholerae BH1578 lux reporter, luminescence, 6 h; activation, % at 18.7 µM; 350,000 tested, 0.16% active; in the data active = activation mostly above about 9.7%, no sharp cut-off
* marks the source's active call; other numbers are inactive results; i = inactive; / = not tested or not shown; + = active, no number.

SMILES	3CLpro inhibitor	VHR inh abs	SSB-PriA inh	CCHFV vOTU inh	TcdB inh	Vc quorum ag
Cc1cc(C)n(-c2ccc(=O)n(CCNC(=O)c3c[nH]c(=O)n(Cc4ccccc4F)c3=O)n2)n1	/	/	-5	/	/	/
COc1cccc(OCc2cc(C(=O)N(Cc3nccn3C)C(C)C)no2)c1	3	-2	0	-9	3	-1
Cc1ccc(NC(=O)C2CCCN(S(=O)(=O)c3ccc4c(c3)oc(=O)n4C)C2)nc1 (stereo not drawn)	-5	28	-18	30*	-2	0
O=C(NCC1CCCO1)c1ccccc1-c1nc(-c2ccc(Cl)cc2)no1 (stereo not drawn)	-10	-11	-13	-9	/	0
Cc1c(Cl)cccc1S(=O)(=O)NCCc1csc(-n2cccn2)n1	/	/	-15	/	/	/
Nc1nc(CCOc2ccc(F)cc2)cs1	0	20	3	10	11*	-1
O=C(Nc1ccc(-c2ccc3nnc(-c4ccccn4)n3n2)cc1)c1cccc2ccccc12	/	/	-19	/	/	/
CCc1ccc(OCC(=O)Nc2cccc3c2CCCC3)cc1	-1	-2	51*	11	0	0
O=C(c1ccco1)N1CCc2ccc(NS(=O)(=O)c3cccc(F)c3)cc21	/	/	-2	/	/	/
CCN1CCN(Cc2ccc(NC(=O)c3cc(NC(=O)c4cncc(-c5cccs5)c4)cc(OC)c3)cc2C(F)(F)F)CC1	-13	13	42*	4	3	0
Cc1cccc2cc(C(c3nnnn3CC3CCCO3)N3CCc4ccccc4C3)c(=O)[nH]c12 (stereo not drawn)	1	22	13	/	/	/
Cc1nn2c(N3CCN(C)CC3)cc(C(C)(C)C)nc2c1-c1ccccc1	1	20	-19	2	2	i
O=C(Nc1nc(-c2ccccn2)cs1)C1CC1c1ccccc1Cl (stereo not drawn)	/	/	48	/	/	/
O=C(NCCN1CCN(C(=O)c2cc3ccccc3oc2=O)CC1)c1cc2ccccc2oc1=O	5	24	94*	-2	/	0
COc1ccc(C(=O)NCC2(O)CCOCC2)cc1F	/	/	-7	/	/	/
Cn1nc(CN(Cc2ccco2)C(=O)c2cccs2)c2c1CCC2	/	/	-5	/	/	/
CC(Oc1ccc2c3c(c(=O)oc2c1)CCCC3)C(=O)NCCCn1ccnc1 (stereo not drawn)	-2	58*	7	1	0	0
O=C(NCc1ccccc1)Nc1c[nH]c2ccccc12	/	/	-8	/	/	/
O=C(CCC(=O)N1CCSc2ccccc21)Nc1cccc(F)c1	1	13	-3	15	10*	0
O=C(NC(c1cccnc1)C1CCOCC1)c1ccccc1Br (stereo not drawn)	/	/	-18	/	/	/
COc1ccc(CC(=O)NNC(=S)NC(=O)c2cccnc2)cc1	6	17	-5	-4	15*	0
CC1CC(OCC(S)CN2CCN(Cc3ccccc3)CC2)CC(C)(C)C1 (stereo not drawn)	/	/	22	/	/	/
COc1cccc2sc(NC(=O)COc3ccccc3)nc12	/	/	-4	/	/	/
CCOc1ccc(NC(=O)NCC2CCN(Cc3ccc(F)cc3)CC2)cc1	-2	57*	-6	-7	1	2
CSc1ccccc1N=CC1=C(O)CC(C)(C)CC1=O	3	13	-34	12	1	18*
SMILES	3CLpro inhibitor	VHR inh abs	SSB-PriA inh	CCHFV vOTU inh	TcdB inh	Vc quorum ag
Cc1cc(C(=O)NN=Cc2c(CO)cnc(C)c2O)c2ccccc2n1	/	/	40*	/	/	/
O=C(CSc1nnc(CNC(=O)c2ccco2)o1)Nc1ccc(F)cc1F	-5	52*	7	11	1	0
O=C(NCCc1ccoc1)c1cc2ccccc2[nH]1	/	/	16	/	/	/
COC(=O)Cc1[nH]n(-c2nc3ccccc3s2)c(=O)c1C(C)=O	1	23	-10	-7	/	+
COC(C(=O)Nc1ccnn1C1CCN(C(=O)c2ccc(C)cc2)CC1)c1ccccc1 (stereo not drawn)	-1	51*	5	-6	0	-2
Cc1ccccc1OCC(=O)OCC(=O)c1ccc(OC(=O)c2ccccc2)cc1	1	20	67*	4	/	-1
O=C(Cc1ccccn1)c1ccncc1	/	/	2	-10	10*	i
CCCN1CCCc2cc(CCNC(=O)c3ccccc3F)ccc21	/	/	68*	/	/	/
